Data from the supplement of paper PMC12340641.
The full ranking holds about 1,000 compounds; the median of “relative growth in counter assay (no AraC = 100%, AraC + DMSO = 0%)” is about -1.1, and the highest 2% start at about 20. The sample as a whole holds a higher share of the highest values than the screen did.

Test system: HEK293FT dCK*-only
Assay: relative growth in counter assay (no AraC = 100%, AraC + DMSO = 0%); higher = more growth rescue independent of IKZF1
Conditions: compound concentration: 5 uM; AraC concentration: 0.3 uM; overnight pretreatment + 4 days AraC
Protocol: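 Growth recovery screen of the molecular-glue-like (Specs) library. HEK293FT cells expressing a dCK*-IKZF1 fusion (primary) or dCK* alone (counter) were pretreated overnight with compound at 5 uM, then given 0.3 uM AraC for 4 days. Hoechst nuclei were counted by imaging. Primary: normalised to pomalidomide (100%) and DMSO (0%), mean of 2 replicates. Counter: normalised to no-AraC (100%) and AraC+DMSO (0%), single replicate.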

Structure (SMILES) | relative growth in counter assay [%]
COC1CCCC(C(=O)N2CCOC(c3cccc(Nc4ncc(C)s4)n3)C2)C1 (stereo not drawn) | -9.41
CC(C)(N)C(=O)N1CCC(c2cccc(Nc3ncc(-c4cccnc4)s3)n2)CC1 | -23.8
Cc1csc(Nc2cccc(C3CN(C(=O)Cn4nc(C)ccc4=O)CCO3)n2)n1 (stereo not drawn) | -2.02
Cc1cnc(Nc2cccc(C3CCN(CC(=O)N(C)C4CCCCC4)CC3)n2)s1 | -15.6
CC(C)(C)N1CC(C(=O)Nc2ccc(S(=O)(=O)Nc3ncccn3)cc2)CC1=O (stereo not drawn) | 4.79
CCOc1ccccc1OCC(=O)Nc1ccc(S(=O)(=O)Nc2ncccn2)cc1 | 2.46
O=C(Nc1ccc(S(=O)(=O)Nc2ccccn2)cc1)c1ccco1 | 4.23
O=C(C1CCCCC1)N1CCC(c2cccc(Nc3nccs3)n2)CC1 | -10.8
O=C1CCC(N2C(=O)c3cc(F)c(N4CCN(CCC5CCNCC5)CC4)cc3C2=O)C(=O)N1 (stereo not drawn) | 1.21
Nc1ccc(C(=O)N2CCCC2c2cccc(Nc3nccs3)n2)cn1 (stereo not drawn) | -0.6
Cc1cccc(N2CC(C(=O)Nc3ccc(S(=O)(=O)Nc4ncccn4)cc3)CC2=O)c1C (stereo not drawn) | 2.21
Cc1cc(C)c2[nH]c3nc(SCC(=O)Nc4cccc(Cl)c4C)nnc3c2c1 | -20.1
Cn1nccc1/C=C/C(=O)N1CCCC1c1csc(Nc2ccccn2)n1 (stereo not drawn) | -0.93
Cc1ccnc(NS(=O)(=O)c2ccc(NC(=O)C3c4ccccc4Oc4ccccc43)cc2)n1 | -3.45
Cc1nc(Nc2cccc(C3CN(CC(=O)N4CCC(C)CC4)CCO3)n2)sc1C (stereo not drawn) | 7.05
CC(C)C(=O)N1CCCC1c1csc(Nc2ccccn2)n1 (stereo not drawn) | 6.43
CCCc1cnc(Nc2cccc(C3CCN(C(=O)C(C)(C)NC(=O)COC)CC3)n2)s1 | -2.68
COc1ccc(C(=O)Nc2ccc(S(=O)(=O)Nc3nccc(C)n3)cc2)cc1 | -6.7
O=C(COc1ccc(F)cc1)N1CCC(c2cccc(Nc3nccs3)n2)CC1 | 6.47
CC1(C)C=C(CC(=O)N2CCOC(c3cccc(Nc4nccs4)n3)C2)CC(C)(C)N1 (stereo not drawn) | 6.81
Cc1cnc(Nc2cccc(C3CN(C(=O)C4CCCO4)CCO3)n2)s1 (stereo not drawn) | -14.9
CC(=O)N1CCC(c2csc(Nc3ccc(F)cn3)n2)CC1 | 4.68
Cc1cnc(Nc2cccc(C3CN(C(=O)C(C)(C)C)CCO3)n2)s1 (stereo not drawn) | -10.3
Cc1csc(Nc2cccc(C3CN(C(=O)COc4c(C)cccc4C)CCO3)n2)n1 (stereo not drawn) | 1.27
CC(=O)Nc1ccc(C(=O)Nc2ccc(S(=O)(=O)Nc3nccc(C)n3)cc2)cc1 | -3.58
CC(C)(C)c1ccccc1OCC(=O)Nc1ccc(S(=O)(=O)Nc2ccccn2)cc1 | 4.41
CCCc1cnc(Nc2cccc(C3CCN(C(=O)C4CCCCC4)CC3)n2)s1 | -19.4

Structure (SMILES) | relative growth in counter assay [%]
Cc1cnc(Nc2cccc(C3CCN(C(=O)C4CCC(=O)N4)CC3)n2)s1 (stereo not drawn) | -24.6
CNC(=O)C(c1cccc(Nc2ncc(C)s2)n1)C1CCN(C(=O)c2cccc(Cl)c2F)CC1 (stereo not drawn) | -0.24
CC1CCc2cc(F)ccc2N1C(=O)CSc1nnc2c(n1)[nH]c1ccccc12 (stereo not drawn) | 6.61
Cc1cnc(Nc2cccc(C3CN(C(=O)COc4ccccc4)CCO3)n2)s1 (stereo not drawn) | -9.61
Cc1ccc(C)c(OCCCC(=O)Nc2ccc(S(=O)(=O)Nc3ncccn3)cc2)c1 | -2.63
COc1cccc(CCC(=O)N2CCOC(c3cccc(Nc4ncc(C)s4)n3)C2)c1 (stereo not drawn) | 6.36
CC(C)(C)c1ccccc1OCC(=O)Nc1ccc(S(=O)(=O)Nc2ncccn2)cc1 | -1.93
Cc1cnc(Nc2cccc(C3CCN(C(=O)C4(NC(=O)C(C)C)CCCCC4)CC3)n2)s1 | -24.4
CCOC(=O)c1nc[nH]c1C(=O)N1CCOC(c2cccc(Nc3ncc(C)s3)n2)C1 (stereo not drawn) | -2.22
CCCC(C)C(=O)Nc1ccc(S(=O)(=O)Nc2nccc(C)n2)cc1 (stereo not drawn) | -3.64
Cc1cc(NS(=O)(=O)c2ccc(NC(=O)c3ccccc3)cc2)nc(C)n1 | 0.4
O=C(O)CCOCCOCCOCCNc1cc2c(cc1F)C(=O)N(C1CCC(=O)NC1=O)C2=O (stereo not drawn) | 0.94
COc1ccc(-c2csc(Nc3ccc(S(=O)(=O)Nc4nc(C)cc(C)n4)cc3)n2)cc1 | -6.81
Cc1cnc(Nc2cccc(C3CCN(C(=O)C4CCC4)CC3)n2)s1 | -21
CC(C)(C)C(=O)N1CCC(Cc2ccc(Nc3ncc(-c4ccc(F)cc4)s3)nc2)CC1 | 12.2
Cc1cc(C)nc(NS(=O)(=O)c2ccc(NC(=O)CCN3C(=O)c4ccccc4C3=O)cc2)n1 | -7.05
Cc1cc(C)nc(NS(=O)(=O)c2ccc(NS(=O)(=O)/C=C/c3ccccc3)cc2)n1 | 5.62
CC(=O)N1CCCC(c2csc(Nc3ccccn3)n2)C1 (stereo not drawn) | 0.33
CC(=O)N1CCCC(c2csc(Nc3ccc(C)cn3)n2)C1 (stereo not drawn) | 2.06
CC(=O)Nc1ccc(S(=O)(=O)Nc2ccccn2)cc1 | -7.51
CCOCCC(=O)Nc1ccc(S(=O)(=O)Nc2ncccn2)cc1 | 3.97
Cc1ccc(Cl)cc1NC(=O)CSc1nnc2c(n1)[nH]c1ccc(F)cc12 | -2.7
Cc1ccc(CC(=O)N2CCOC(c3cccc(Nc4nccs4)n3)C2)cc1C (stereo not drawn) | -4.97
O=C(C1CCCCC1)N1CCOC(c2cccc(Nc3ncc(Cc4cccc(Cl)c4)s3)n2)C1 (stereo not drawn) | 13.1
COC(=O)C(c1cccc(Nc2ncc(C)s2)n1)C1CCN(C(=O)C2(NC(=O)OC(C)(C)C)CCCCC2)CC1 (stereo not drawn) | 9.03
Cn1c(SCC(=O)Nc2ccccn2)nc2ccccc21 | 0.85
